In all, about 68,000 sequences were measured (“fluorescence intensity (a.u.)”: median about 9,100, highest 2% from about 16,000 on). For the sample, the highest values were picked, then their nearest neighbours and some sequences at random.

Data on 23 sequences can be found in article PMC7819943, “Rice protein-binding microarrays: a tool to detect cis-acting elements near promoter regions in rice”.

The target in the experiment is OsWRKY34 (Oryza sativa, UniProt Q0JBA9 1-250). Description: protein-binding microarray (RPBM); PBS, 2% BSA, 51.3 ng/ul salmon testes DNA, 50 uM zinc acetate, 200 nM TF, 25 C, 1 h; high values mean tight binding. To be noted: protein: recombinant; tags: N-terminal polyhistidine and DsRed monomer fusion (pET32a); label: CyDye5-dUTP incorporated in the synthesized complementary strand; 3' TTTTT single-stranded linker to array surface; dsDNA, one strand shown. A digest of the protocol: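 For the binding signal, per-feature fluorescence intensity was read in arbitrary units on an Axon 4000B scanner. Before scanning, a 2% BSA-blocked custom Agilent array made double-stranded with Cy5-dUTP was washed after 1 h at 25 °C with 200 nM protein and 50 µM zinc acetate. The proteins were Ni–NTA-purified transcription factors with N-terminal polyhistidine and DsRed fusions, expressed in E. coli BL21-CodonPlus.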
Chain of OsWRKY34 (Q0JBA9 entry or part of it): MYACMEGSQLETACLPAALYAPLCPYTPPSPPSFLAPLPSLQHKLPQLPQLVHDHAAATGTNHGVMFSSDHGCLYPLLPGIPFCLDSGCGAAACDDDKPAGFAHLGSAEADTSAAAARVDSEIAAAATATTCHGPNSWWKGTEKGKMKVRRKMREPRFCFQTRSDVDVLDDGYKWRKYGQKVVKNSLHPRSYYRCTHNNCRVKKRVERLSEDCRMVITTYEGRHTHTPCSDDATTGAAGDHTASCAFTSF
For “CTACAGCCTCACACCGTCTCTCCTGCACCAGTTCCACGGACGGAGTCACCTAGTGCAG”, the binding signal is 9510 fluorescence intensity (a.u.).

Turning to “ATCACATCAACCTGTCATATACACACAACTTTTCAGTCATCGGAGTCACCTAGTGCAG”, the binding signal is 8530 fluorescence intensity (a.u.).

Consider “AGTCAGTGACATCTATCTTTTCATCGATGTGTCTATTGCCCGGAGTCACCTAGTGCAG”, for which the binding signal was 8640 fluorescence intensity (a.u.).

Regarding “GTTTGGGATGTCGCGGGGATTTAGGGGCGGTGGGTGGTTTCGGAGTCACCTAGTGCAG”, the binding signal is 39300 fluorescence intensity (a.u.).

Turning to “GTGGGCAGCGGCGGCGGCCGGTGGGAGGAGGGGAAGCATGCGGAGTCACCTAGTGCAG”, the binding signal is 8380 fluorescence intensity (a.u.).

Take “TTTCCTCATTTATTCACCTGTCACACCATCTTTCATCATACGGAGTCACCTAGTGCAG”: the binding signal is 9590 fluorescence intensity (a.u.).

Turning to “AACAGGCATGGTTTCCTTCGTCGTTTCTACTAGCAGTTGCCGGAGTCACCTAGTGCAG”, the binding signal was 11900 fluorescence intensity (a.u.).

In the case of “AAAGTGCCGTATTTTTGTGTTTCTGTTGTAGTGGTAATTACGGAGTCACCTAGTGCAG”, the binding signal was 12000 fluorescence intensity (a.u.).

With “TTGACACCGTTGACTTTTTAGTACATGTTTGACCGTTCGTCGGAGTCACCTAGTGCAG”, the binding signal was 41400 fluorescence intensity (a.u.).

For the sequence “ACCGACCTACTTAATTGCCTCCTGCCAAAATGACCCTTTACGGAGTCACCTAGTGCAG”, the binding signal was 9140 fluorescence intensity (a.u.).

For the sequence “TAATATATGATCATACTTGTTTTATATACATTGTGTCTTGCGGAGTCACCTAGTGCAG”, the binding signal was 9830 fluorescence intensity (a.u.).

In the case of “AATTTTTTTTTGCTTACAAAGGGTGAAACTTTCTCTCTCTCGGAGTCACCTAGTGCAG”, the binding signal was 8500 fluorescence intensity (a.u.).

On to “TGTGAGGTGGGGTCGGGGTGGAAGTGGGTGAGGAGGGGTGCGGAGTCACCTAGTGCAG”, for which the binding signal is 21700 fluorescence intensity (a.u.).

Regarding “AGATTGTGGTGGGTGTTGATTGTGGTGATCTTGTCCCCTCCGGAGTCACCTAGTGCAG”, the binding signal was 13000 fluorescence intensity (a.u.).

“TGTCTTAATTTCGTGGAAGGCCATAGCGGAGAGATCAAAACGGAGTCACCTAGTGCAG”: the binding signal is 17400 fluorescence intensity (a.u.).

In the case of “CGTGTTCTTGCCTGCGTATATACGGTGTACGTACACACGTCGGAGTCACCTAGTGCAG”, the binding signal was 8870 fluorescence intensity (a.u.).

Regarding “GGTGGGTTGGGCCGTGATTTGTATGGACTTTATTTGTAAGCGGAGTCACCTAGTGCAG”, the binding signal was 19000 fluorescence intensity (a.u.).

Take “GGTTTTTTTCCCGCTTATCCCACTTCTAGTCTATCTTTTTCGGAGTCACCTAGTGCAG”: the binding signal is 19300 fluorescence intensity (a.u.).

Turning to “GGTGTGGGGCCCACCTGCAGCCTCACATCGGCACCAGCTGCGGAGTCACCTAGTGCAG”, the binding signal was 18600 fluorescence intensity (a.u.).

For the sequence “TTTGCACTGGTTTTGTAAGTTGGGGATGTATTGTATGAGGCGGAGTCACCTAGTGCAG”, the binding signal was 9560 fluorescence intensity (a.u.).

As for “ACGCTGTTGATTTTTTTAAACATGTTTGACCGTTCGTCTTCGGAGTCACCTAGTGCAG”, the binding signal was 13200 fluorescence intensity (a.u.).

In the case of “AGGGTGAACAGAAGAAGATGAATCTAACGGGTGGGTCTCACGGAGTCACCTAGTGCAG”, the binding signal was 10800 fluorescence intensity (a.u.).

As to “CTCCCTCGTCTTTCTGCTGGCCACCACCCTCCCCGTCTTCCGGAGTCACCTAGTGCAG”, the binding signal was 12300 fluorescence intensity (a.u.).
